Screens from PubChem BioAssay.
JMJD2E inh – qHTS Assay for Inhibitors of Human Jumonji Domain Containing 2E (JMJD2E). Lysine-specific demethylase 4E (Homo sapiens), B2RXH2. JMJD2E catalytic domain, FDH-coupled NADH fluorescence (FDH is formaldehyde dehydrogenase). Potency, µM (doses to about 57.1 µM), without a hit: top-dose activity change, negative = inhibition, actives largely listed as inhibitors. 1.6% of 230,000 active; active means well fitted inhibition curve with a large enough effect, not every such curve was filed as active; inconclusive means small, poorly fitted or top-dose-only effect, or another doubt; inactive means no such curve, though single readings can be large or run the other way;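 further: potency means the concentration at half of the fitted maximal effect; 0% = wells with enzyme and -100% = buffer wells without enzyme; nearly all actives have a fitted effect of over 50% in size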
Target sequence (B2RXH2 1-337 limits assumed): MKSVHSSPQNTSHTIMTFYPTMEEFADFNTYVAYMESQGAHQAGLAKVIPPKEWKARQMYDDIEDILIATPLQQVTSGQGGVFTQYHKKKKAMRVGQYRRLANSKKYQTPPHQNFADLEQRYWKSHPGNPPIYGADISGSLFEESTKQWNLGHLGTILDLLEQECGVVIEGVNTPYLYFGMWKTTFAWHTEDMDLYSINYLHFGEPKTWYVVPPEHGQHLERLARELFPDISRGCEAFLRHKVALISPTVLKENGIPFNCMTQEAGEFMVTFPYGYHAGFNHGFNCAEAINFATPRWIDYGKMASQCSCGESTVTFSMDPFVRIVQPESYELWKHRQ
L3MBTL1 inh – qHTS Assay for the Inhibitors of L3MBTL1; AID 485360, 2010; Potency, µM (series often up to 57.1 µM), inactives show top-dose activity, negative = inhibition, hits mostly inhibitors; Lethal(3)malignant brain tumor-like protein 1 (Homo sapiens), Q9Y468; 0.66% of 230,000 active; AlphaScreen L3MBTL1–H3K9me1 peptide binding; active means well fitted inhibition curve with a large enough effect; inconclusive means small, poorly fitted or top-dose-only effect; inactive means no such curve, though single readings can be large or run the other way; further: potency means the concentration at half of the fitted maximal effect; nearly all actives have a fitted effect of over 60% in size
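AlphaScreen proximity signal between nickel-chelate acceptor and streptavidin donor beads (final 10 ug/mL) reports binding of 50 nM L3MBTL1 to 75 nM biotin-H3 K9me1 peptide; complex incubated with compounds 30 min at room temperature; cefsulodin titration as control.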
CtBP-E1A blk – qHTS Assay for Inhibitors of the CtBP/E1A Interaction. CtBP / adenovirus E1A interaction (AlphaScreen). AlphaScreen GST-E1A/His-CtBP binding, 1536-well; active compounds read low. activity change, % (test concentration not listed). 0.49% of 340,000 active. AID 651724, 2012
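Homogeneous bead-based format: GST-tagged E1A captured on glutathione donor beads, His-tagged CtBP on nickel acceptor beads; compounds precede bead addition by 2 h at 37 °C.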
Six1-Eya2 blk – qHTS Assay for Inhibitors of the Six1/Eya2 Interaction. AlphaScreen GST-Six1/His-Eya2 binding, biochemical; active compounds read low. activity change, % (test concentration not listed). 0.56% of 360,000 active. AID 651725, 2012
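AlphaScreen with GST-Six1 and His-Eya2 (5X mix: 250 nM and 500 nM), glutathione donor and nickel acceptor beads; buffer 50 mM Tris pH 8.0, 300 mM NaCl, 1 mM TCEP; 1 h at 37 C in the dark.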
Active calls of the source: *; ? = inconclusive; . = not tested or not shown. The full list was thinned out, with hits kept by preference. Unless noted, no stated cut-off is given here; in the data, active means activity change below about -65%; inconclusive means mostly about -30% to -63%; inactive means weaker than that. Unless noted, on the % scale 0 is the no-effect control and ±100 the full control effect.

SMILES | JMJD2E inh | L3MBTL1 inh | CtBP-E1A blk | Six1-Eya2 blk
COc1cc(CC(=O)OCC(=O)NCc2cccs2)cc(OC)c1OC | . | 1% | -2 | 3
CCOc1ccc(Oc2c(/C=N/NC(=O)C3CC3)c(C)nn2-c2ccccc2)cc1 | 4% | 5% | -9 | -7
CSc1ccccc1NC(=O)CN(C)C(=O)COc1cccc2cccnc12 | . | ? | -85* | -85*
Nc1c(C(=O)Nc2ccc(Cl)c(C(=O)O)c2)sc2nc3c(cc12)CCCC3 | . | . | -78* | -74*
O=C(CSc1nc2ccc(Nc3nc(N4CCCC4)nc(N4CCCC4)n3)cc2s1)NCc1ccco1 | 20µM* | . | 7 | -15
CCOC(=O)C1=C(CS(=O)(=O)c2ccc(F)c(C)c2)NC(=O)NC1c1ccc(O)c(O)c1 (stereo not drawn) | 14µM* | -7% | -2 | 2
COc1ccc(C(=O)NC2CCN(CC(=O)Nc3cccc(OC)c3)CC2)cc1 | . | 0% | -18 | 3
COc1ccc(C(=O)NNC(=O)c2ccccn2)cc1 | 2% | -5% | . | -9
Cn1c(=N)c(S(=O)(=O)c2ccccc2)cc2c(=O)n3ccccc3nc21 | ? | -2% | -70* | ?
COc1ccc(CCN(C)C(=O)CN2C(=O)c3ccccc3S2(=O)=O)cc1OC | -10% | -1% | -2 | 0
NC(=O)[C@@H]1CCCN1C(=O)c1ccc2nc(Cc3ccccc3F)oc2c1 | . | . | 5 | 4
COc1ccc(OC)c(C2CC(=O)N3CN(c4ccccc4F)CSC3=C2C#N)c1 (stereo not drawn) | 2.2µM* | . | -11 | -1
CCOc1ccc(/C=N/NC(=O)C(O)c2ccccc2)c(O)c1 (stereo not drawn) | . | 5% | -85* | ?
Cc1cc(C(=O)OCC(=O)Nc2cccc(S(N)(=O)=O)c2)c(C)o1 | . | 3% | -68* | -16
O=C1/C(=C/c2ccco2)CCc2ccccc21 | -4% | ? | -5 | -1
O=C(COC(=O)/C=C/c1ccc(Cl)cc1)Nc1cccc(S(=O)(=O)NC2=NCCCCC2)c1 | . | -8% | -84* | -7
Cc1ccc(S(=O)(=O)N/N=C/c2ccc(O)c(O)c2)cc1[N+](=O)[O-] | 28µM* | -9% | 4 | -1
CCOc1ccc(/C=C/C(=O)Oc2ccccc2)cc1 | . | 5% | -22 | 1
CCN(CC)c1ccc(Nc2cc3n(c(=O)n2)CCc2cc(OC)c(OC)cc2-3)cc1 | . | . | -84* | ?
CN(C)/C=C1\C(=O)ON=C1c1ccccc1 | 3% | 11% | 2 | 12
C/C(=N\NC(=O)c1cccc(N/N=C(\C)c2cc(O)ccc2O)c1)c1cc(O)ccc1O | 25µM* | 28µM* | ? | ?
Cc1nc(-c2ccc(O)c(O)c2)cs1 | 16µM* | . | -3 | -4
Cc1nc2cccc(C(=O)Oc3ccc([N+](=O)[O-])cc3)c2o1 | ? | . | -15 | -82*
CCCC(C)NC(=O)C1c2ccccc2Oc2ccccc21 (stereo not drawn) | . | 33% | -1 | 8
COc1cc(OC)cc(C(=O)NNC(=O)c2ccc3ccccc3n2)c1 | . | 5% | -3 | -13
SMILES | JMJD2E inh | L3MBTL1 inh | CtBP-E1A blk | Six1-Eya2 blk
CCOC(=O)C1=C(C)N=C2c3ccccc3C(=O)C2C1c1ccccc1 (stereo not drawn) | -2% | -11% | -12 | -10
O=[N+]([O-])c1ccc(N/N=C2\CC3CC=CC23)cc1 (stereo not drawn) | -4% | . | -14 | -13
Cc1cc(C)n(CCC(=O)N/N=C/c2ccccc2O)n1 | -8% | -4% | 0 | ?
COc1ccc(C(=O)NNC(=S)NC(=O)c2ccco2)cc1 | -77% | 2% | -8 | -7
COC(=O)NC(c1ccc2c(c1)OCO2)C(C(=O)OC)C(=O)OC (stereo not drawn) | 7% | . | . | .
CN(C)c1ccc(/C=C/c2ccc3ccccc3n2)cc1 | 22µM* | 39% | . | 28
COc1cccc(CNc2ccc(N3CCCCC3)cc2)c1OC | 11µM* | 20µM* | ? | -66*
O=C(CCCCCNC(=O)N1CCn2c1nc1ccccc12)N[C@H](Cc1ccccc1)C(=O)O | . | . | -7 | -11
